# In PubChem BioAssay (Tox21):
# Records with an inconclusive call do not appear. Active and inactive are the calls of the source. Calls follow the shape of the dose curve; as a rule, active = well fitted activation curve with a large enough effect in the repeat runs; inconclusive = weak or mixed curves; inactive = flat fitted curve, though single readings scatter.
# Assay: Caspase-3/7 induction in HepG2 cells by small molecules, qHTS assay (AID 1346978); also: nearly all actives have a fitted effect of over 15% in size
# Conditions: HepG2 caspase-3/7 activation, Caspase-Glo luminescence, 17 h; series mostly up to 92.4 µM; caspase activation: at the top concentration
# Text: National Center for Advancing Translational Sciences [NCATS] NIH Chemical Genomics Center [NCGC] U.S. Environmental Protection Agency [EPA] National Institutes of Environmental Health Sciences [NIEHS] National Toxicology Program [NTP] Assay overview: Apoptosis is a process of programmed cell death and plays a central role in the development of multicellular organisms. It is a highly regulated process and induces cell death by activating caspases, which are the members of cysteine aspartic acid-specific protease (caspase) family. Caspases involved in apoptosis are classified by their mechanism of action as initiator caspases (caspase-2, -8, -9 and -10) and executioner caspases (caspase-3, -6, and -7). Inhibition of apoptosis results in number of cancers, autoimmune diseases, inflammatory diseases and viral infection. To identify small molecule compounds that induce apoptosis, a homogeneous, luminescent Caspase-Glo 3/7 assay was used. Wild type HepG2 cells were used to screen Tox21 libraries for identifying caspase-3/7 activity inducers.
# Assay Protocol Summary: HepG2 cells were dispensed at 2,000 per well in 5uL of culture medium into white solid bottom 1536-well plates (Corning Life Sciences, Corning, NY) using a Multidrop Combi (Thermo Scientific, Waltham, MA) dispenser. The assay plates were incubated at 37 C and 5% CO2 for 5hr, and then 23nL of compounds dissolved in DMSO and positive control were transferred using a Pintool station (Wako, San Diego, CA). The assay plates were incubated at 37C and 5% CO2 for 17hr. For caspase-3/7 activity read, 4uL of Caspase-Glo 3/7 reagent (Promega Corporation, Madison, WI) was added to each well of the assay plates using Flying Reagent Dispenser (FRD, Aurora Discovery, San Diego, CA) and incubated the assay plates at room temperature for 30min. The luminescence signal was quantified using a ViewLux plate reader (Perkin Elmer, Shelton, CT).
# % is scaled to controls: 0 for no effect and ±100 for the full control effect; potency is read from the fitted curve at half-maximal effect.
Compound,caspase activation,Potency
C=COCCCC,0.471% (inactive),
N#CCCOCCC#N,0.252% (inactive),
C=C(C)CCO,8.06% (inactive),
CS(=O)(=O)c1ccc([C@@H](CC2CCCC2)C(=O)Nc2cnccn2)cc1Cl,1.97% (inactive),
C[C@H]1O[C@@H](O[C@H]2CC[C@@]3(C)[C@H](CC[C@@H]4[C@@H]3C[C@@H](O)[C@]3(C)[C@@H](C5=CC(=O)OC5)CC[C@]43O)C2)C[C@H](O)[C@@H]1O[C@H]1C[C@H](O)[C@H](O[C@H]2C[C@H](O)[C@H](O[C@@H]3O[C@H](CO)[C@@H](O)[C@H](O)[C@H]3O)[C@@H](C)O2)[C@@H](C)O1,-7.06% [at 42.5 µM] (inactive),
COc1c(Br)cc(Br)c(C)c1Br,-0.034% (inactive),
Clc1cccc(Cl)n1,0.396% (inactive),
CN(C)CCOc1ccc(/C(=C(/CCCl)c2ccccc2)c2ccccc2)cc1,,57.2 µM (active)
CC/C(=C(/c1ccc(O)cc1)c1ccc(OCCN(C)C)cc1)c1ccccc1,,40.3 µM (active)
Cc1ccc2nc(-c3ccc(N)cc3)sc2c1S(=O)(=O)O,-20.5% [at 42.5 µM] (inactive),
Cc1ccc2sc3cccc(C)c3c2c1,-0.225% (inactive),
c1ccc2occc2c1,-1.77% (inactive),
COc1cc([C@@H]2c3cc4c(cc3[C@@H](O[C@@H]3O[C@@H]5CO[C@@H](C)O[C@H]5[C@H](O)[C@H]3O)[C@H]3COC(=O)[C@H]23)OCO4)cc(OC)c1O,,53.9 µM (active)
O=C1OCc2ccccc21,0.0765% (inactive),
CCSCC,0.874% (inactive),
CN(C/C=C/c1ccccc1)Cc1cccc2ccccc12,-0.282% [at 42.5 µM] (inactive),
C/C(=N\[Si](C)(C)C)O[Si](C)(C)C,-2.74% (inactive),
C=CC(=O)O[C@H]1C[C@@H]2CC[C@@]1(C)C2(C)C,1.04% (inactive),
c1ccc2cc3c4ccccc4c4ccccc4c3cc2c1,,6.89 µM (active)
O=S(=O)(c1ccc(OCc2ccccc2)cc1)c1ccccc1O,0.151% (inactive),

Compound,caspase activation,Potency
Cc1ccc(Cl)c(N)c1Cl,-0.412% (inactive),
O=C(O)CN(CCCN(CC(=O)O)CC(=O)O)CC(=O)O,0.754% [at 19 µM] (inactive),
CCN(CC)c1ccc(C=O)cc1,5.8% (inactive),
C=C(C)C1CCC(C)CC1O (stereo not given),-1.29% (inactive),
CCCC(=O)c1cc(O)c(O)cc1O,-1.24% (inactive),
CCc1cccc(C)c1N(C(=O)CS(=O)(=O)O)C(C)COC (stereo not given),0.174% (inactive),
O=C(Cl)c1ccc(Cl)cc1Cl,0.481% (inactive),
CCCCCN=C(N)N/N=C/c1c[nH]c2ccc(OC)cc12,,11.9 µM (active)
CN1CCN(c2ccccc2/C=C2\SCCN(c3ccc(Cl)c(Cl)c3)C2=O)CC1,,61.1 µM (active)
Nc1ccc2c(S(=O)(=O)O)cccc2c1S(=O)(=O)O,-1.37% [at 42.5 µM] (inactive),
CCOC(=O)[C@H](C)O,-1.41% (inactive),
Cc1ccc(C2OC[C@@H]3OC(c4ccc(C)cc4)O[C@H]([C@H](O)CO)[C@@H]3O2)cc1 (stereo not given in full),-0.052% (inactive),
S=C1NC=NC2N=CNC12 (stereo not given),-3.02% (inactive),
CCc1cccc(CC)c1,0.913% (inactive),
Nc1ccc(F)c([N+](=O)[O-])c1,-1.19% (inactive),
[Cl][Eu]([Cl])[Cl],0.025% (inactive),
O=C(Nc1ccccc1)c1cc(Cl)ccc1O,-15.1% (inactive),
CC(C)C(=O)C(C)C,0.909% (inactive),
CCNc1nc(NC(C)(C)C)nc(OC)n1,0.108% (inactive),
O=C1c2ccccc2C(=O)c2c(Cl)cccc21,-2.76% [at 42.5 µM] (inactive),
